Bioassay records as filed in PubChem BioAssay.
In the library only some 8.1% were active in any assay of this set; here they are far more common.
MCF10A rerep: DNA re-replication induction in MCF 10a cells | Potency, µM (top dose mostly 46.1 µM), hits mostly activators | 2.9% of 350,000 active | MCF 10A DNA re-replication, Hoechst nuclear intensity, 48 h | AID 624296; also: nearly all actives have a fitted effect of over 50% in size
KB-V1 MDR tox: kills drug-selected multidrug resistant KB-V1 cells; Potency, µM (titrated, usually from 46.1 µM), most hits filed as cytotoxic; 3.4% of 400,000 active; KB-V1 MDR cells viability, CellTiter-Glo, 72 h; also: nearly all actives have a fitted effect of over 60% in size
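Luminescent ATP read-out (CellTiter-Glo, 10 min) measures survival of drug-selected KB-V1 MDR cells after 72 h, 37 degrees C compound exposure. Medium: phenol-red-free DMEM, 10% FBS. Values from fitted concentration-response curves.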
ELG1 DNA repair: blocks ELG1-dependent DNA repair in HEK293T cells | HEK293T ELG1-luciferase reporter, luminescence, 16 h; DNA damage induced by 5-fluorouridine | Potency, µM (top dose mostly 46.1 µM), usual class: inhibitors | 2.3% of 330,000 active | AID 504467; also: nearly all actives have a fitted effect of over 55% in size
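HEK293T cells expressing luciferase-tagged ELG1 (2,000/well) received 5-Fluorouridine plus compound or DMSO for 16 hr at 37 °C. Luciferase was read by ONE-Glo luminescence after 30 min at room temperature.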
KB-3-1 cytotox: kills parental KB-3-1 adenocarcinoma cells | KB-3-1 viability, CellTiter-Glo ATP luminescence, 72 h | Potency, µM (series often up to 46.1 µM), actives largely listed as cytotoxic | 1.4% of 400,000 active | AID 1347075; also: nearly all actives have a fitted effect of over 60% in size
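72 h, 37 °C compound treatment of KB-3-1 parental cells; CellTiter-Glo added, 10 min, luminescence read. Data corrected against DMSO-only plates and normalized before curve fitting.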
SW480 rereplic: inducers of DNA re-replication in SW480 colon cancer cells; SW480 DNA re-replication, Hoechst DNA content imaging, 48 h; Potency, µM (top dose mostly 46.1 µM), usual class: activators; 1.8% of 340,000 active; also: nearly all actives have a fitted effect of over 55% in size
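Readout is total intensity of Hoechst-stained nuclei, excited at 405 nm and collected at 500-530 nm. Compound treatment lasted 48 hr at 37 C in 5% CO2 before staining.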
A number is an active result; – = inactive; ? = inconclusive; · = no result shown; [ ] = dose if it differs, or a comment. Calls follow the shape of the dose curve; as a rule, active = well fitted curve in the direction sought with a large enough effect; inconclusive = small, poorly fitted or top-dose-only effect, or another doubt; inactive = no such curve, though single readings can be large; an effect the other way counts as inactive or inconclusive.

SMILES	MCF10A rerep	KB-V1 MDR tox	ELG1 DNA repair	KB-3-1 cytotox	SW480 rereplic
CC(C)COc1ccc(C(=O)CCN2CCCCC2)cc1	12µM	–	–	15µM	?
COc1ccc([C@H]2CC(=O)C=C(c3cccc4c3Oc3ccccc3S4)C2)cc1OC	?	?	18µM	?	–
Clc1ccc(-c2ccc(C=Nc3ccc(N4CCOCC4)cc3)o2)cc1	?	?	–	–	–
CCOc1ccc(NCC(=O)Nc2ccc(Cl)cc2C)cc1	?	?	–	–	?
COC(=O)Nc1nc2ccc(-c3n[nH]c(=O)c4ccccc34)cc2[nH]1	–	–	?	15µM	–
CCOC(=O)c1cc2c(=Cc3ccc(N(C)C)cc3)c3ccccc3n2[n+]1C	–	?	·	2.06µM	?
O=C1CC(=C(c2ccccc2)c2ccccc2)C(=O)N1CCCCN1CCN(c2ccccc2)CC1	?	?	?	20.6µM	?
Cc1ccc2nc3c(cc2c1)c(NC(=O)C(C)(C)C)nn3CC(C)C	2.9µM	–	?	–	?
COc1cc(S(=O)(=O)NC2CCCCC2)c(C)cc1C	–	–	–	–	–
CCc1ccc(-n2nc(C)c3c(C)cc(=O)n(CC(=O)Nc4ccccc4C(=O)OC)c32)cc1	·	–	·	–	·
COc1ccccc1OCC(=O)NCCCn1ccnc1	–	–	–	–	–
Cc1ccc(CN2CCC(n3nccc3NC(=O)C3CCOC3)CC2)cc1C (configuration not stated)	–	–	–	–	–
CCCC(NCC(O)COc1ccc(-c2ccccc2)cc1)c1ccccc1 (configuration not stated)	4.1µM	?	?	?	5.2µM
Cc1sc(N/N=C/c2cccnc2)nc1-c1ccccc1	?	12µM	–	?	?
Cc1ccc(Cn2cc(SCC(=O)Nc3nccs3)c3ccccc32)cc1	–	–	?	–	–
CC1=C(C(=O)Nc2ccccn2)C(c2ccc(Br)cc2)NC(=S)N1 (configuration not stated)	–	–	?	?	?
COc1cc(C(=O)NCCCNc2nc3cc(C)cc(C)c3cc2C#N)cc(OC)c1OC	?	5.8µM	?	?	–
Cc1cc(C)n(CCNC(=O)c2ccc3c(c2)OCO3)n1	–	–	?	?	–
CC(=O)c1ccc(N2CCN(S(=O)(=O)c3cn(C)cn3)CC2)cc1	–	–	?	–	–
CCCc1cc2c(cc1NS(=O)(=O)c1ccc(CCNC(C)=O)cc1)OCO2	–	–	–	–	–
COc1ccc(-n2nc(C(=O)NCC(=O)NCCc3ccc(OC)c(OC)c3)c3ccccc3c2=O)cc1Cl	?	?	6.51µM	?	–
COCCNc1nc(CSc2ccccc2)nc2sc(C)c(C)c12	?	10µM	?	–	–
COc1cc2c(cc1OC)C(c1c(-c3c(Cl)cccc3Cl)noc1C)=NCC2	·	?	·	–	·
O=C(CSc1ccccc1C(=O)O)NC1CCCCCC1	–	–	?	–	–
O=C(Cn1nnc(-c2cccc(C(F)(F)F)c2)n1)NNS(=O)(=O)c1cccc(C(F)(F)F)c1	–	–	–	–	–
SMILES	MCF10A rerep	KB-V1 MDR tox	ELG1 DNA repair	KB-3-1 cytotox	SW480 rereplic
CCN1CCc2c(sc(NC(=O)c3ccc(S(=O)(=O)N4CCCC4)cc3)c2C(=O)NC)C1	18µM	?	–	?	?
COC(=O)c1ccc2nc(-c3ccc(Cl)cc3)c(Cc3ccsc3)n2c1	·	20.6µM	·	?	·
COc1ccc(/C=N/Nc2nc(Nc3ccccc3)nc(N3CCCCC3)n2)cc1OC	–	?	5.8µM	?	–
CCOc1ccccc1N1CCN(C(=O)c2c(-c3c(F)cccc3Cl)noc2C)CC1	?	–	·	–	–
COc1ccc(NC(=O)CS(=O)c2ccc(F)cc2)cc1 (configuration not stated)	–	?	–	–	–
COc1cc2c3nnc(-c4ccc(F)cc4)c-3cn(Cc3ccc(F)cc3)c2cc1OC	18µM	–	?	?	?
COC(=O)[C@@]1(Cc2ccc(OC)cc2)[C@H]2c3cc(C(=O)N4CCCC4)n(Cc4ccc(C)c(F)c4F)c3C[C@H]2CN1C(=O)c1ccccc1	·	7.3µM	·	?	·
COc1ccc(-c2cn[nH]c2-c2ccc(OCc3ccc(F)cc3)cc2O)cc1OC	21µM	?	?	?	18µM
COc1ccccc1NS(=O)(=O)c1ccccc1C#N	–	–	–	–	–
CCN(CC)C(=O)c1csc(Nc2ccc(C)cc2)n1	–	14.6µM	–	–	–
CC1CCC(C(C)C)C(OC(=O)Cn2c(-c3ccc(F)cc3)[n+](C)c3ccccc32)C1 (configuration not stated)	?	–	16µM	?	16µM
CCn1c(SCC(=O)NC(=O)NCc2ccco2)nnc1-c1cccs1	–	–	–	–	–[9.22 µM]
CC(=O)C1=CCC(c2ccc(C)o2)N(S(=O)(=O)c2ccc(C)cc2)C1 (configuration not stated)	·	–	·	–	·
CC(C)Cc1nnc(NC(=O)CCC(=O)N2CCN(c3ccc([N+](=O)[O-])cc3)CC2)s1	–	–	9.2µM	–	?
COc1ccccc1-c1nn2c(C(F)(F)F)nnc2s1	–	7.31µM	–	?	–
Cc1ccsc1C(=O)Nc1ccc2c(c1)OCCO2	–	21µM	?	?	–
COc1ccc(N2CCN(C(=O)c3cccc(N4C(=O)C5CC=CC(C)C5C4=O)c3)CC2)cc1 (configuration not stated)	–	18.4µM	–	–	–
COc1ccccc1N1CCN(C(=O)CN(CCc2ccccc2)S(C)(=O)=O)CC1	–	9.2µM	?	–	–
COc1ccc2c(c1)CCc1c-2nc2ccccc2c1N1CCOCC1	16µM	?	–	?	?
CC(=NNC(=S)N1CCN(C2CCCCCC2)CC1)c1ccccn1	16.4µM	?	·	?	?
Cc1ccc(S(=O)(=O)N(C)CC(=O)OCC(=O)NC(=O)Nc2ccc3c(c2)OCCO3)cc1	–	–	?	–	–
CC1CCN(C(=O)CSc2nnc(-c3cc4ccccc4cc3O)n2Cc2ccco2)CC1	–	3.66µM	?	?	–
COc1ccccc1C(=O)OCc1c(-c2ccccc2)ncc2ccccc12	?	–	16.4µM	–	?
N#Cc1nc(COc2ccccc2F)oc1NCCCn1ccnc1	–	–	–	–	–
Cc1ccc2nc(-c3cccc(Cl)c3)c(Cc3ccccc3)n2c1	·	20.6µM	·	–	·
COc1ccc(Oc2nc3c(c(=O)n(Cc4ccc(Br)cc4)c(=O)n3C)n2C)cc1	·	–	·	–	·
